# Reference: PubChem BioAssay (EPA / NIEHS)
# Values joined by “and” are separate entries in the source; they are usually repeats but may differ in a detail not shown here. Identical values can stand only once. Active and inactive are the calls of the source. The calls were made as follows: active = hit-call score of the fitted dose curve at least 0.9, where 1 is the maximum; inactive = score below 0.9.
# Tested on: TTR (gene 7276)
# Assay: CCTE_GLTED_hTTR_0.125uM: CCTE's human Transthyretin (hTTR) Inhibition Assay, with 0.125uM TTR, Great Lakes Toxicology and Ecology Division (GLTED) Lab (AID 2284431)
# Experimental: CCTE_GLTED_hTTR is a cell-free, single-readout assay designed to test the chemicals' ability to displace T4 from the human transthyretin (TTR) protein. TTR (at 0.125uM or 0.5uM) is incubated in presence of test chemical for 2 hours during which disrupting chemicals displace ANSA from the TTR protein. Results read fluorescence at 380 excitation and 475 emission.CCTE_GLTED_hTTR_0.125uM is the assay component measured from the CCTE_GLTED_hTTR assay. It is designed to make measurements of fluorescent polarization, using a form of binding reporter, as detected with Fluorescence signals by Fluorescence technology.Data from the assay component CCTE_GLTED_hTTR_0.125uM was analyzed at the assay endpoint CCTE_GLTED_hTTR_0.125uM in the positive analysis fitting direction relative to DMSO as the negative control and baseline of activity. Using a type of binding reporter, loss-of-signal activity can be used to understand a chemical's ability to displace T4 from transthyretin. To generalize the intended target to other relatable targets, this assay endpoint is annotated to the 'transporter' intended target family, where the subfamily is 'hormone carrier protein'.
# Human transthyretin (TTR) assay, developed at Great Lakes Toxicology and Ecology Division (GLTED) within the EPA's Center for Computational Toxicology and Exposure (CCTE), is designed to test the chemicals' ability to displace T4 from the TTR protein. TTR (0.125uM) is incubated in presence of test chemical for 2 hours during which disrupting chemicals displace ANSA from the TTR protein. Results read fluorescence at 380 excitation and 475 emission.
row,SMILES,AC50
1,O=[N+]([O-])c1ccc(O)cc1,6.47 µM (active) and 8.54 µM (active)
2,CC(C)(C)c1ccc(O)c(C(C)(C)C)c1,9980 nM (active)
3,O=C(O)Cc1cc(I)c(Oc2cc(I)c(O)c(I)c2)c(I)c1,10.4 nM (active)
4,CCCCCCCCCCCCc1ccccc1S(=O)(=O)O,890 nM (active)
5,NC(=O)N(O)[C@@H]1C=C[C@H](Oc2cccc(Oc3ccc(F)cc3)c2)C1,439 nM (active)
6,CCCOC(=O)c1ccc(O)cc1,5010 nM (active)
7,NC(=O)N1C(=O)C(C(=O)c2cc(Cl)cs2)c2cc(F)c(Cl)cc21 (configuration not stated),48.1 nM (active)
8,ClC1=C(Cl)C(Cl)(Cl)C(Cl)=C1Cl,7090 nM (active)
9,CC[C@H](c1ccc(O)cc1)[C@@H](CC)c1ccc(O)cc1,132 nM (active)
10,CCc1ccc(CCOc2ccc(CC3SC(=O)NC3=O)cc2)nc1 (configuration not stated),392 nM (active)
11,CCCCCCCCC(=O)O,12400 nM (active)
12,O=C(O)c1ccccc1C(c1ccc(O)cc1)c1ccc(O)cc1,3040 nM (active)
